# Test results taken from the supplement of paper PMC6411743.
# ± gives the standard deviation of the averaged measurements. Of roughly 6,200 targets only a part is listed; those with the largest changes were picked by preference.
# How the values were obtained:
# Assay in all cases: NP40-soluble protein abundance relative to vehicle (solubility fold change) (ratio); higher = more soluble protein in presence of AMP-PNP
# A0A087WXD1|Q96T83 = biological target: T1, A0A087WXD1|Q96T83 (UniProt Q96T83)
# T1 sequence (whole entry): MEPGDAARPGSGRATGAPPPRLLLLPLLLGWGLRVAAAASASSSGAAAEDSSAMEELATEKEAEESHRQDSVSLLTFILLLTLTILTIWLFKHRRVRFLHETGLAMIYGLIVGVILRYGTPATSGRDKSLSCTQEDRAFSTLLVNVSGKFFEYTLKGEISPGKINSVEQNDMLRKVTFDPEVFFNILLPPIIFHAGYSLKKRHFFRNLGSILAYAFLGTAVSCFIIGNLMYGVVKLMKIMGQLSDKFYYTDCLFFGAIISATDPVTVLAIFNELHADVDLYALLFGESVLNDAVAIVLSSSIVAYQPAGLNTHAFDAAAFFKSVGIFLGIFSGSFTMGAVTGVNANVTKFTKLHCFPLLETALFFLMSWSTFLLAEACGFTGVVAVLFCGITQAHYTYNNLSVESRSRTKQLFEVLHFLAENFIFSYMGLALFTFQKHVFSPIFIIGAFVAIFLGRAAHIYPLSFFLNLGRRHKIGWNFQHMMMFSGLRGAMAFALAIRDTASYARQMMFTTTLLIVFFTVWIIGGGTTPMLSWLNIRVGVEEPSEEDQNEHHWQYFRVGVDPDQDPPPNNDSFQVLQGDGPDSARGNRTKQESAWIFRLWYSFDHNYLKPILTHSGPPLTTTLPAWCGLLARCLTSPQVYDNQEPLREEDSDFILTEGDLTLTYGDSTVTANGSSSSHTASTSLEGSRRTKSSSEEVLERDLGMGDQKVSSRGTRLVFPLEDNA
# Method in brief: (§1)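 Eight concentrations, 0.1 to 10 mM, were tested on Jurkat crude lysate for 10 min at room temperature and then 3 min at 37 °C, in three independent experiments. The lysate was solubilised with 0.8% NP40 and benzonase, ultracentrifuged, and the supernatant TMT-labelled for LC-MS/MS. Each value is the fold change against the detergent-processed vehicle in its own replicate, from vsn-normalised intensities.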
# [1] = biological target: A0A087WY00|F8W6H6|Q9Y4I1|Q9Y4I1-2|G3V394|Q9Y4I1-3 (UniProt Q9Y4I1)
# Chain of A0A087WY00|F8W6H6|Q9Y4I1|Q9Y4I1-2|G3V394|Q9Y4I1-3 (Q9Y4I1 whole entry, one chain of several): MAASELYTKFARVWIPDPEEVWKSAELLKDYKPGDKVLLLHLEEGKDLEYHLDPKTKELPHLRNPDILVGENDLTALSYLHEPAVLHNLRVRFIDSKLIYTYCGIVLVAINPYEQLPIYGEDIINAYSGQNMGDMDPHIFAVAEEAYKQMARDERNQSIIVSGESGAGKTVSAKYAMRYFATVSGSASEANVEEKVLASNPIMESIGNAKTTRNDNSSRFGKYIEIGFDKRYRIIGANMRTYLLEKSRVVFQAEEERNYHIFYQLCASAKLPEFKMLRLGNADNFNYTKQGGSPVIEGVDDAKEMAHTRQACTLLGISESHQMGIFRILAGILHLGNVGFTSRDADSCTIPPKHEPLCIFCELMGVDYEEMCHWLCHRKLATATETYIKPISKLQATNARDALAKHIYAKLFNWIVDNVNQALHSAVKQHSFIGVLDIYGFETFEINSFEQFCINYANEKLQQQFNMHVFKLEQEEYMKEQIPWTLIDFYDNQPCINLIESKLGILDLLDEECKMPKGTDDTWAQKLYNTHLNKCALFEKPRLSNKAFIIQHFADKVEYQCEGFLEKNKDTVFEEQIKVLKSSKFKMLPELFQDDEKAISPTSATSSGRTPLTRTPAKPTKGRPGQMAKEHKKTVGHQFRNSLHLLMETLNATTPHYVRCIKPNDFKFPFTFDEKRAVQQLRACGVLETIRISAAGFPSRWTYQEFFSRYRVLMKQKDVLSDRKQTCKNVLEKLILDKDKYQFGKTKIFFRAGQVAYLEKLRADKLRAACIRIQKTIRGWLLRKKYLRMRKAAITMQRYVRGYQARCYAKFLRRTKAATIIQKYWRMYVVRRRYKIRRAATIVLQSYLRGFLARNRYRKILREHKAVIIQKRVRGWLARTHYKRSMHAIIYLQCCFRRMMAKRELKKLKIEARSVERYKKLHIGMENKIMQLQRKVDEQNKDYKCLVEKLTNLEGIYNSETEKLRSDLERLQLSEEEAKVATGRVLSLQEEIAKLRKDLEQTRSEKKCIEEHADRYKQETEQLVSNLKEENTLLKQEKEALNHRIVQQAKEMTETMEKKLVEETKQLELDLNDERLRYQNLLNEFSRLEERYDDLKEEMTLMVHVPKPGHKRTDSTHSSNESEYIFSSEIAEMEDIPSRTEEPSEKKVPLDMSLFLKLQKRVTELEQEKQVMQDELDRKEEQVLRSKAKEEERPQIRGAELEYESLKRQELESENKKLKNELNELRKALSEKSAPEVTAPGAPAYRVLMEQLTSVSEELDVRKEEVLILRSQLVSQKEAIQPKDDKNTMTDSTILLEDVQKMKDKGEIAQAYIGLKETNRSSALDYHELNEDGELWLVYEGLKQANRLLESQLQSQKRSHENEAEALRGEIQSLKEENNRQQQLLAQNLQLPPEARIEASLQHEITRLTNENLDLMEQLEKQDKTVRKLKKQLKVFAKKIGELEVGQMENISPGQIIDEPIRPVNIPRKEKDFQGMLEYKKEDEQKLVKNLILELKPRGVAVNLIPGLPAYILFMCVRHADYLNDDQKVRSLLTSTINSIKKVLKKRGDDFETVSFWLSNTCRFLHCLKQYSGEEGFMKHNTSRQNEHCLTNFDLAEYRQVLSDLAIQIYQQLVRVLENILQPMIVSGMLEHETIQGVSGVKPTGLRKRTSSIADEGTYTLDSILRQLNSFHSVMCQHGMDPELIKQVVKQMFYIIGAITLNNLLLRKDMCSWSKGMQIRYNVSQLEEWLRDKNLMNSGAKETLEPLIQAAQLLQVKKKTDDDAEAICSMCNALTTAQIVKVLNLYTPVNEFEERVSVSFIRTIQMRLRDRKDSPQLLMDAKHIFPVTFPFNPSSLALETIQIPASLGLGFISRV
# Method in brief: as §1
# A0A087WYG2|E9PFH7|Q9UPT6 = biological target: T2, A0A087WYG2|E9PFH7|Q9UPT6 (UniProt Q9UPT6)
# T2 sequence (whole entry): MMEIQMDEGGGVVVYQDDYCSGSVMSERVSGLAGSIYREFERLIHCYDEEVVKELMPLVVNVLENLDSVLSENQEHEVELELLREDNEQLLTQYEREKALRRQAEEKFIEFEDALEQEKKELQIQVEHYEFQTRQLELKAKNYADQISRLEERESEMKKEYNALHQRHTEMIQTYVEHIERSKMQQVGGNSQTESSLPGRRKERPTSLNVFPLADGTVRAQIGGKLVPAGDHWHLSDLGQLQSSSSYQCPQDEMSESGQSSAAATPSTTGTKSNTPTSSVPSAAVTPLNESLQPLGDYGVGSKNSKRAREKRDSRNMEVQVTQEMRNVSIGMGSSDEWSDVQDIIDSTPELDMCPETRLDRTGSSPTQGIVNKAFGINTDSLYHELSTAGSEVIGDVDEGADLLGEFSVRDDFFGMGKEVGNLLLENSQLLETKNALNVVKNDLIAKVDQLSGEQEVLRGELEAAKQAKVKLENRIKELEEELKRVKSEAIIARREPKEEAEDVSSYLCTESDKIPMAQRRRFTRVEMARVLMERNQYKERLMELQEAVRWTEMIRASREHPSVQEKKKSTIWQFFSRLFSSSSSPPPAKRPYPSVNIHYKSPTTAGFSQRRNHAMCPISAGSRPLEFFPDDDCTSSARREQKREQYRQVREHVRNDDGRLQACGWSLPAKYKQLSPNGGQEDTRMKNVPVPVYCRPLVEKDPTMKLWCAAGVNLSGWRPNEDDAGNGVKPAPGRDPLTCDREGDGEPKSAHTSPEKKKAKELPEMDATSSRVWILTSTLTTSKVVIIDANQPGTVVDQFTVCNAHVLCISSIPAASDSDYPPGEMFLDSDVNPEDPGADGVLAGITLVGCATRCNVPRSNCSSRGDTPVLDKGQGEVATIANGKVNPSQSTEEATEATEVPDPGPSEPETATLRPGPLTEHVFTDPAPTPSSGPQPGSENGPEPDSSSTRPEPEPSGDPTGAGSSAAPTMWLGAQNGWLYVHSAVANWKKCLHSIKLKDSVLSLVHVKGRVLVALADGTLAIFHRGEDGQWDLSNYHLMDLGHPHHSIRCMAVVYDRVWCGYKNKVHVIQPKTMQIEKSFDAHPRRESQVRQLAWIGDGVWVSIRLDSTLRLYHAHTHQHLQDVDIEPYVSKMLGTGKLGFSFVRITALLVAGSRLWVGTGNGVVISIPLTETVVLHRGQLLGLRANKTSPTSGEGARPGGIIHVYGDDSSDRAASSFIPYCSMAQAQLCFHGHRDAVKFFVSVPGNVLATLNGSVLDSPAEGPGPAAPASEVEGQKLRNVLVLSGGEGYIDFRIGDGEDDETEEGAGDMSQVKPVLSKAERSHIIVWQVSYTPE
# Method in brief: as §1
# A0A087WYN9|Q7Z478 = biological target: T3, A0A087WYN9|Q7Z478 (UniProt Q7Z478)
# T3 sequence (whole entry): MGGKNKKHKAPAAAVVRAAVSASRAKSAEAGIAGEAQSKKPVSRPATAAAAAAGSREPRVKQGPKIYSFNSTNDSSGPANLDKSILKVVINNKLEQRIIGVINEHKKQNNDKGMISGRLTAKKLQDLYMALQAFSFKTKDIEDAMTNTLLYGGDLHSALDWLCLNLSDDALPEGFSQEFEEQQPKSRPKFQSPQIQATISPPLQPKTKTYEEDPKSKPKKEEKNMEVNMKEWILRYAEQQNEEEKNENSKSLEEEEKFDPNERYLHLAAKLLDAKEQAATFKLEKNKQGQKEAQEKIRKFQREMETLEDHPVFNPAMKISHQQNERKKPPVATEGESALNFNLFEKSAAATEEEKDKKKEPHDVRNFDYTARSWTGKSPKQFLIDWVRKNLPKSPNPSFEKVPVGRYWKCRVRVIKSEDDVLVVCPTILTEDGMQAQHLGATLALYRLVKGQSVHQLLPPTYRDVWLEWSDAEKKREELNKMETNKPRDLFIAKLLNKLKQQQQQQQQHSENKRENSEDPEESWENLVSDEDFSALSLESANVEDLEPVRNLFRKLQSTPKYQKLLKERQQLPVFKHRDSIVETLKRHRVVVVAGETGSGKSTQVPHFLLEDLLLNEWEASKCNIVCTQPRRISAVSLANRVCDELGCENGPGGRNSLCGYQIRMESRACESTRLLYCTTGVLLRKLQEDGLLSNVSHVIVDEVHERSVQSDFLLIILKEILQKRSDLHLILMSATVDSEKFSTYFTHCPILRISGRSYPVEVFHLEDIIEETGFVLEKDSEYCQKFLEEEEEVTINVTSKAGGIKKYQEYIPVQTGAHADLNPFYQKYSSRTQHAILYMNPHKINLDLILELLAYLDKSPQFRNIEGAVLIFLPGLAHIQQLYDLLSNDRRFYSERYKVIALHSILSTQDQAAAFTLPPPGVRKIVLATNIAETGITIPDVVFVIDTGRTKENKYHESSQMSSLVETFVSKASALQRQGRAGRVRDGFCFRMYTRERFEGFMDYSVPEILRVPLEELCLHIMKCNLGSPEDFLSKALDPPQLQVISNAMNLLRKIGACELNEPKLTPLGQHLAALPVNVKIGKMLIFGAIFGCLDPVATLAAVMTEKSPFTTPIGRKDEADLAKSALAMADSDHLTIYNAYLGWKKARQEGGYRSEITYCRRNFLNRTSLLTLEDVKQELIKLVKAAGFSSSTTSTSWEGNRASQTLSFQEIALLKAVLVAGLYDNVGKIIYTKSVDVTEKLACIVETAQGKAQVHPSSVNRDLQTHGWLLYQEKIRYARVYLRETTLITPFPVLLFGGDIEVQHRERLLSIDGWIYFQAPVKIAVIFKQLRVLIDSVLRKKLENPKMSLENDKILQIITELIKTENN
# Method in brief: as §1
# A0A087WZ62 = system: A0A087WZ62
# Method in brief: as §1
smiles,measurement,setting,value
Nc1ncnc2c1ncn2[C@@H]1O[C@H](COP(=O)(O)OP(=O)(O)NP(=O)(O)O)[C@@H](O)[C@H]1O [adenylyl imidodiphosphate],NP40-soluble protein abundance,A0A087WXD1|Q96T83; concentration: 1mM,0.971 ± 0.05
same,NP40-soluble protein abundance,A0A087WXD1|Q96T83; concentration: 2mM,0.973 ± 0.015
same,NP40-soluble protein abundance,A0A087WXD1|Q96T83; concentration: 4mM,0.958 ± 0.033
same,NP40-soluble protein abundance,A0A087WXD1|Q96T83; concentration: 6mM,0.948 ± 0.038
same,NP40-soluble protein abundance,A0A087WXD1|Q96T83; concentration: 8mM,0.935 ± 0.027
same,NP40-soluble protein abundance,A0A087WXD1|Q96T83; concentration: 10mM,0.9324 ± 0.0081
same,NP40-soluble protein abundance,[1]; concentration: 1mM,1.9 ± 0.27
same,NP40-soluble protein abundance,[1]; concentration: 2mM,1.97 ± 0.29
same,NP40-soluble protein abundance,[1]; concentration: 4mM,2.07 ± 0.28
same,NP40-soluble protein abundance,[1]; concentration: 6mM,2 ± 0.31
same,NP40-soluble protein abundance,[1]; concentration: 8mM,1.96 ± 0.29
same,NP40-soluble protein abundance,[1]; concentration: 10mM,2.01 ± 0.24
same,NP40-soluble protein abundance,A0A087WYG2|E9PFH7|Q9UPT6; concentration: 1mM,1.01 ± 0.034
same,NP40-soluble protein abundance,A0A087WYG2|E9PFH7|Q9UPT6; concentration: 2mM,1.03 ± 0.025
same,NP40-soluble protein abundance,A0A087WYG2|E9PFH7|Q9UPT6; concentration: 4mM,1.03 ± 0.025
same,NP40-soluble protein abundance,A0A087WYG2|E9PFH7|Q9UPT6; concentration: 6mM,0.988 ± 0.026
same,NP40-soluble protein abundance,A0A087WYG2|E9PFH7|Q9UPT6; concentration: 8mM,0.981 ± 0.022
same,NP40-soluble protein abundance,A0A087WYG2|E9PFH7|Q9UPT6; concentration: 10mM,1 ± 0.023
same,NP40-soluble protein abundance,A0A087WYN9|Q7Z478; concentration: 1mM,1.31 ± 0.067
same,NP40-soluble protein abundance,A0A087WYN9|Q7Z478; concentration: 2mM,1.49 ± 0.079
same,NP40-soluble protein abundance,A0A087WYN9|Q7Z478; concentration: 4mM,1.73 ± 0.18
same,NP40-soluble protein abundance,A0A087WYN9|Q7Z478; concentration: 6mM,1.9 ± 0.22
same,NP40-soluble protein abundance,A0A087WYN9|Q7Z478; concentration: 8mM,2.01 ± 0.24
same,NP40-soluble protein abundance,A0A087WYN9|Q7Z478; concentration: 10mM,2.1 ± 0.29
same,NP40-soluble protein abundance,A0A087WZ62; concentration: 1mM,0.976 ± 0.026
same,NP40-soluble protein abundance,A0A087WZ62; concentration: 2mM,0.963 ± 0.027
same,NP40-soluble protein abundance,A0A087WZ62; concentration: 4mM,0.931 ± 0.022
